# Assay outcomes (PubChem BioAssay)
# GPT2 inh: blocks human glutamate pyruvate transaminase 2; Q8TD30; Recombinant GPT2, coupled pyruvate oxidase/HRP Amplex Red fluorescence; Potency, µM (doses to about 57.7 µM), inactives show at the top dose activity change, negative = inhibition, hits mostly inhibitors; hit rate 0.25% among 100,000; further: nearly all actives have a fitted effect of over 60% in size
#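 Recombinant GPT2 (10ng/uL) with 250uM a-KG and 2mM L-alanine, 30 min at room temperature, in HEPES pH 7.5 buffer. Pyruvate detected by pyruvate oxidase/HRP/Amplex Red fluorescence after 30 min in the dark; AOA (50uM) as positive control.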
# hNpr1 antagonist: blocks ANP-stimulated signaling of human Npr1 receptor | P16066 | HEK293 hNpr1 GloSensor cGMP, ANP-stimulated luminescence | Potency, µM (doses to about 46.3 µM), for inactives: at the top dose activity change, negative = inhibition, usual class: inhibitors | hit rate 1.6% among 76,000 | AID 1347048; calls by dose curve; further: nearly all actives have a fitted effect of over 60% in size
# Target sequence (P16066 whole entry, looked up): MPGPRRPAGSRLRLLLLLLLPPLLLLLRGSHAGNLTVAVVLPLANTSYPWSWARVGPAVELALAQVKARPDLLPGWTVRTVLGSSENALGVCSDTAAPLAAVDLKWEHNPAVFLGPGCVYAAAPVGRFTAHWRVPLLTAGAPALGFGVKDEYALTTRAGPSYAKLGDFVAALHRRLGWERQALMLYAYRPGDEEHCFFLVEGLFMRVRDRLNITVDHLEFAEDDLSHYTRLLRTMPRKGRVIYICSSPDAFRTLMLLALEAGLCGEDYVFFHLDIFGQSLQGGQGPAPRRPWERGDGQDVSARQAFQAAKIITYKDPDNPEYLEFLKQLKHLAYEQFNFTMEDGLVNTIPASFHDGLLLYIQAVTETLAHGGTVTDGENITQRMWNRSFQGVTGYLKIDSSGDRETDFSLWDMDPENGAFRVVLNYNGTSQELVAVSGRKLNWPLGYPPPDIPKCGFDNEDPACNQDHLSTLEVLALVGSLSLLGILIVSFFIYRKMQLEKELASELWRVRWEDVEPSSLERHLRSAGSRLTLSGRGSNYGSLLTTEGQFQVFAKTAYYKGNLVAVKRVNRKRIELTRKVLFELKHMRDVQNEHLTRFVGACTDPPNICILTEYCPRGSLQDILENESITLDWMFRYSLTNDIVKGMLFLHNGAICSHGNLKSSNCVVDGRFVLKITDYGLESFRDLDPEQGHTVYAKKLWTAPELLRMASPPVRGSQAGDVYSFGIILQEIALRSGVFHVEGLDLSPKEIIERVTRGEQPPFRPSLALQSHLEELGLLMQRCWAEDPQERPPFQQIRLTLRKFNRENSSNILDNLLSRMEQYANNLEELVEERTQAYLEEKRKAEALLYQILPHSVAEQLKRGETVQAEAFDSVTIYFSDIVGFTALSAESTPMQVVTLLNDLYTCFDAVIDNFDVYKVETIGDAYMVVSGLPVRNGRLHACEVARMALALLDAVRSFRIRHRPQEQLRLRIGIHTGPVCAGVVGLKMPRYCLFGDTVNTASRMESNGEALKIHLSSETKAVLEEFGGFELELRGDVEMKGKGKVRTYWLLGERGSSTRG
#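 Compound pre-incubated 30 min at room temperature on GloSensor-loaded HEK293 cells stably carrying hNpr1 and the pGS-40F cGMP biosensor. Stimulation uses hNppA at 0.1 nM final; luminescence is taken at baseline and 20 min post-agonist.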
# FLuc inh: inhibitors of firefly (Photinus pyralis) luciferase | P08659 | purified P. pyralis luciferase, luminescence, biochemical | Potency, µM (doses to about 115 µM), most hits filed as inhibitors | hit rate 2.5% among 76,000 | AID 1347043; further: nearly all actives have a fitted effect of over 65% in size
#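 Cell-free enzyme assay, 10nM P. pyralis luciferase, luciferin and ATP each at 10uM. Inhibition profiled over a 6-point titration, read as luminescence.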
# 3T3 cytotox: NIH 3T3 cell cytotoxicity | hit rate 4.3% among 94,000 | NIH 3T3 viability, CellTiter-Glo ATP luminescence, 48-72 h | Potency, µM (top dose mostly 96.7 µM), for the others: top-dose activity change, negative = cytotoxicity, hits mostly inhibitors; further: nearly all actives have a fitted effect of over 55% in size
#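 Mouse fibroblast NIH 3T3 cells, 400 per well, received compound via pintool and were incubated for 48 or 72 hr prior to CellTiter-Glo ATP luminescence measurement.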
# HEK cytotox: cytotoxic compounds in HEK 293 cells; HEK 293 viability, ATP luminescence (CellTiter-Glo), 48-72 h; Potency, µM (titrated, usually from 115 µM), without a hit: at the highest dose activity change, negative = cytotoxicity, most hits filed as inhibitors; hit rate 6.6% among 94,000; AID 1345083; further: nearly all actives have a fitted effect of over 60% in size
#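 Pintool-delivered compounds were incubated with HEK 293 cells (250 cells/well) at 37 degree Celsius for 48 or 72 hr. ATP-dependent luminescence (CellTiter-Glo) then reported remaining viable cells.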
# The depositor's hits bear a star; i = inactive; ? = inconclusive; . = no result given; ! = not confirmed by another sample; [ ] = dose if it differs, or a comment. Shown are actives, neighbours in structure and some others; about 10% of the full set was active somewhere. Unless noted, the call rests on the fitted dose curve; in most records, active means well fitted curve in the direction sought with a large enough effect; inconclusive means small, poorly fitted or top-dose-only effect, or another doubt; inactive means no such curve, though single readings can be large; an effect the other way counts as inactive or inconclusive. On the % scale 0 is the no-effect control and ±100 the full control effect; potency means the concentration at half of the fitted maximal effect.
SMILES,GPT2 inh,hNpr1 antagonist,FLuc inh,3T3 cytotox,HEK cytotox
C[C@]1(CO)[C@H]2Cc3sc(NC(=O)c4ccc(F)cc4)nc3[C@@H](CC(=O)NC3CCCC3)[C@]2(C)CC[C@H]1O,?,-1%,i,45µM*,?
Cc1ccc(C(=O)N2CCC3(CC2)N=C(c2cccc(Br)c2)NO3)cc1,5%,?,i,16µM*,?
O=[S+]([O-])(c1ccccc1)N1CC2(CCCN2C2COC2)Cc2ccccc21 (configuration not stated),0%,.,.,-2%,-10%
CN1c2cc(C(=O)Nc3cccc(Br)c3)ccc2C(=O)N2CCCCC21 (configuration not stated),4%,0%,?,?,35µM*
Cc1ccc(-c2ccccc2CN)c(C)c1,1%[88.5 µM],.,.,100µM*,112µM*
COCCNC(=O)Cc1c[nH]c2ncc(-c3cccnc3)cc12,3%[88.5 µM],3%[70.6 µM],i,?,-22%[172 µM]
O=C(c1ccc2nc[nH]c2c1)N1CCCN(c2cc(-c3ccc(Br)cc3)[nH]n2)CC1,-26%,-17%,i,-25%,?
CN1c2cccnc2CN(CC2CCCCC2)CC[C@H]1CO,0%[88.5 µM],-2%[70.6 µM],i,50µM*,?
O=C(NCc1ccc(F)cc1)c1cn2cc(-c3ccc(C(F)(F)F)cc3)sc2n1,?,.,.,?,50µM*
c1ccc(-c2nc3ncccc3[nH]2)nc1,2%[88.5 µM],21%[70.6 µM],i,?,?
COCCNC(=O)c1nc2c(o1)CCN(Cc1ccc(OC)cc1)CC2,i,-2%[70.6 µM],i,?,?
Cc1ccc(-c2cc(C(=O)NCCc3ccc(Cl)cc3)c3cnn(C)c3n2)c(C)c1,5%,.,.,?,?
COC1CCN(C(=O)C2(C)CN(Cc3ccccc3)Cc3ccc(Nc4ccccc4)nc32)CC1 (configuration not stated),-37%,-17%,i,?,?
CCC(NC(=O)c1ccc2nc(-c3ccc(F)cc3)cn2c1)c1cccnc1 (configuration not stated),?,2%,16µM*,?,?
Cc1nn(-c2ccccc2[N+](=O)[O-])c(C)c1[C@@H]1C=C[C@@H](NCc2ccc(F)cc2)C1,i,-10%[70.6 µM],?,89µM*,100µM*
NCCCC(=O)N1CCC2(CC1)CN(C(=O)c1ccc(Cl)cc1)CCO2,-3%,.,.,32µM*,3%
Cc1cc(-c2ccccc2)nc(CN2CC[C@@](O)(C3CCC3)[C@H](C)C2)n1,5%,-2%,i,?,?
Cc1ccccc1N1CCN(C(=O)c2cc3n(n2)CC(c2ccc(Cl)cc2)OC3)CC1 (configuration not stated),-33%,?,i,?,?
FC(F)(F)c1ccc(CN2CC[C@H](c3nc4ccccc4[nH]3)C2)cc1,-15%[88.5 µM],?,i,28µM*,35µM*
COc1ccc(-c2cnc(Nc3cccnc3)c3c2CCO3)cn1,3%[88.5 µM],-7%[70.6 µM],?,?,71µM*
Cc1cc(C(F)(F)F)nn1CCNC(=O)C1COc2ccccc2C1 (configuration not stated),-40%,-10%,i,-10%,?
N#Cc1ccc(C(=O)N[C@@H]2CN(Cc3ccccc3)C[C@H]2CO)cc1,3%,2%,i,14µM*,?
N#Cc1ccc(CN2CCCC3(CC(c4cccc(C(F)(F)F)c4)=NO3)C2)cc1 (configuration not stated),0%,?,i,?,?
CCOCCn1c(=O)[nH]c2cc(C(=O)NCCc3ccc(C)s3)ccc21,?,4%,40µM*,-25%,?
COC1CCCN(C(=O)c2cc(-c3ccc(F)cc3)cc3ncn(C)c23)C1 (configuration not stated),-14%[88.5 µM],1%[70.6 µM],25µM*,-26%[138 µM],?
SMILES,GPT2 inh,hNpr1 antagonist,FLuc inh,3T3 cytotox,HEK cytotox
COc1cccc(CN2CCc3c(cc(C(=O)Nc4cc(C)ccc4C)n3C)C2)c1,-8%,-22%,32µM*,?,?
O=C(NCc1cccc(F)c1)c1nc2c(o1)CCN(CCCc1ccccc1)CC2,i,-2%[70.6 µM],i,89µM*,?
O=C(Nc1ccc(-c2ccncc2)cc1)N[C@H](CO)c1ccccc1,2%,.,.,.,.
CCc1nc2c(c(-c3ccc(Cl)cc3)n1)CCN(Cc1cccc3ccccc13)CC2,i,0%,i,-23%,45µM*
COc1ccc(-c2cc3c(=O)n(CCNC(=O)Cc4ccc(C)cc4)ccn3n2)cc1,3%,?,?,-27%,?
O=C1CO[C@H]2CCN(Cc3cccc(OC(F)(F)F)c3)CC[C@@H]2N1Cc1ccccc1,i,-2%,i,?,50µM*
COc1cc(OC)cc(C(=O)NC2CCN(c3cc(-c4ccc(F)cc4)[nH]n3)CC2)c1,-12%,-22%,i,35µM*,?
Cc1ccc(C(=O)NC2CCCN(c3cc(-c4ccccc4)[nH]n3)C2)cc1F (configuration not stated),-1%,-18%,i,?,?
O=C(c1ccccn1)N1CCCC(c2nc(C3CCOCC3)no2)C1 (configuration not stated),1%,2%,i,i,1%
COc1cccc(-c2ccc(CN3C4CCC3CN(C(=O)Nc3ccccc3F)C4)cc2)c1,3%,-22%,?,35µM*!,40µM*!
O=C(NCCC1CCN(C(=O)Nc2ccc(F)cc2)CC1)c1ccco1,i,6%,i,-9%,-1%
Cc1occc1C(=O)N[C@@H]1CN(c2ccncn2)C[C@H]1CN(C)C,1%,2%,i,i,i
C[C@@H](O)[C@H](NC(=O)c1ccc(C#Cc2ccc(CN3CCOCC3)cc2)cc1)C(=O)NO,i,.,.,.,.
COCCNC(=O)[C@@H]1C[C@H](Oc2cccnc2)CN1C(=O)Cc1cccc(F)c1,i,9%,i,-5%,i
COCCNC(=O)c1coc(COc2ccc3c(c2)C(c2ccc(F)cc2)N(C(=O)C(C)C)CC3)n1 (configuration not stated),i,-1%,i,-28%,8.9µM*
